Assay results as given in PubChem BioAssay AID504444 (National Center for Advancing Translational Sciences (NCATS), 2011).
Hit rate of the full screen: of about 360,000 compounds, about 7,500 (2.1%) were called active. Not shown: some 20% with an inconclusive outcome. The sample holds actives, similar compounds and a random draw of the others, so the mix is not that of the screen. Values without a mark were called inactive. The call rests on the fitted dose curve; in most records, active means well fitted inhibition curve with a large enough effect; inconclusive means small, poorly fitted or top-dose-only effect, or effect the other way; inactive means flat fitted curve, though single readings scatter.

test: Nrf2 qHTS screen for inhibitors; conditions: A549 ARE-Fluc reporter, luciferase luminescence, 18-24 h; series mostly up to 46 µM; activity change, negative = inhibition: at the top concentration; further: nearly all actives have a fitted effect of over 60% in size
Method in brief: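 A549 ARE_Fluc cells (5000/well, 5% FBS OPTI-MEM) pre-incubated 2 h, then treated with compounds 18-24 h at 37C/5% CO2 in concentration-response. CellTiter-Fluor viability read first; BugLite luciferase luminescence after 15 min at room temperature gives Nrf2 activity.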
On the % scale 0 is the no-effect control and ±100 the full control effect; potency means the concentration at half of the fitted maximal effect.

| Structure (SMILES) | activity change, negative = inhibition | Potency |
| --- | --- | --- |
| Cc1ccc(CNc2ncnc3cc(-c4ccc5c(c4)OCO5)ccc23)o1 | 4.57% | – |
| O=C(Nc1ccc(S(=O)(=O)NCC2CCCO2)cc1)c1ccc(F)cc1 (centres undefined) | – | 11.6 µM (active) |
| Cc1ccc(CNC(=O)CSc2c3c(nc4cc(Cl)ccc24)CCCC3)cc1 | 8.77% | – |
| Cc1ccc(Nc2nc(CSc3nnc(-c4ccncc4)n3-c3ccccc3C)cs2)cc1 | – | 9.2 µM (active) |
| COc1ccccc1CNC(=O)CCCCn1c(=O)c2ccccc2n(CC(=O)Nc2cc(Cl)ccc2C)c1=O | -15.6% | – |
| CC[C@]1(C(=O)OC)[C@H]2C(=O)N(Cc3ccccc3)C(=O)[C@H]2[C@H]2CN=C(SCc3ccc(C#N)cc3)N21 | -2.24% | – |
| COc1ccc(-c2c(-c3cc(OC)cc(OC)c3)n(C)c3ccc(-c4ccn[nH]4)cc23)cc1 | – | 11.6 µM (active) |
| O=C(Cn1cnc2c(OCc3ccccc3)ncnc21)NCc1nc2ccccc2[nH]1 | 4.45% | – |
| COc1cccc(CNC(=O)CCC(=O)N2CC3CCCN3c3ccccc32)c1 (centres undefined) | -3.25% | – |
| CCCCN1CC(COc2ccccc2)Oc2cccc(F)c2S1(=O)=O (centres undefined) | -1.14% | – |
| CCOc1ccc(-c2cc3nc(C4CCN(C(=O)OC(C)(C)C)CC4)c(C(=O)Nc4cccc(CC)c4)cn3n2)cc1 | 12.9% | – |
| COc1ccccc1N1CCN(C(=O)CCS(=O)(=O)c2ccc3c(c2)NC(=O)C(C)S3)CC1 (centres undefined) | -2.57% | – |
| Cc1cccc(S(=O)(=O)c2cn(Cc3ccccc3)c3cc(N4CCOCC4)c(F)cc3c2=O)c1 | -18.8% | – |
| CCCCCn1c(=O)[nH]c2cc(C(=O)NCCN(C)CCCC)ccc2c1=O | 7.46% [at 9.27 µM] | – |
| CC[C@@]1(C(=O)OC)N[C@H](CN(C)C(C)=O)[C@@H]2C(=O)N(C)C(=O)[C@@H]21 | -0.744% | – |
| COc1cccc(NS(=O)(=O)c2ccc(-c3coc(C)n3)cc2)c1 | -27.9% | – |
| CC(C)(C)OC(=O)N(Cc1ccccc1)Cc1ccc(OCc2cccc(NC(=O)c3ccccc3)c2)cc1 | -19.1% | – |
| Cc1ccc(SCC(=O)Nc2ccc3oc(-c4ccccc4F)nc3c2)cc1 | 4.37% | – |
| Cc1oc2c(F)c(F)c(F)c(F)c2c1S(=O)(=O)Nc1cccc(C(F)(F)F)c1 | – | 8.2 µM (active) |
| CCCSc1ncc(Cl)c(C(=O)Nc2sc3c(c2C(=O)NCCOC)CCCC3)n1 | -19.9% | – |
| O=C(N[C@@H]1C/C=C\C[C@@H](CC(=O)N(CCO)Cc2ccccc2)C(=O)N[C@H](Cc2ccccc2)COC1=O)OCC1c2ccccc2-c2ccccc21 | -2.23% | – |

| Structure (SMILES) | activity change, negative = inhibition | Potency |
| --- | --- | --- |
| Cc1ccc(C(=O)NCCNC(=O)c2cnccn2)cc1 | 4.7% | – |
| CN1CCC(N(C)C(=O)c2ccc(Cl)c(S(=O)(=O)Nc3ccc(Cl)cc3)c2)CC1 | 3.83% | – |
| Cc1ccc(-c2cc(C(=O)Oc3ccccc3Cl)no2)cc1C | 12.8% | – |
| Cc1cccc(-n2c(SCC(N)=O)nc3c(c2=O)C2(CCCCC2)Cc2ccccc2-3)c1 | – | 20.6 µM (active) |
| COc1cc(O)c2c(=O)c3c(O)c(O)ccc3oc2c1OC | 12.7% | – |
| CCCOC(=O)c1cc2ccccc2oc1=O | -4.8% | – |
| CC(C)c1ccc(S(=O)(=O)Nc2ccc(O)c(Sc3nc4ccccc4s3)c2)cc1 | 9.38% | – |
| CCOC(=O)Cc1csc(NC(=O)Nc2ccccc2)n1 | 5.68% | – |
| COc1ccc(N2CCN(S(=O)(=O)c3ccc4c(c3)CC(=O)N4)CC2)cc1 | -2.13% [at 92.2 µM] | – |
| CCOC(=O)C1=C(C)NC(=S)NC1c1cccs1 (centres undefined) | 7.07% | – |
| COc1ccc(NS(=O)(=O)c2ccc3oc(SCC(N)=O)nc3c2)cc1 | – | 23.1 µM (active) |
| Cc1nn(-c2ccccc2)c(C)c1NC(=O)CCl | -1.19% | – |
| CN1C(c2ccc(F)cc2)=CS/C1=C(/C#N)c1nnc2n1-c1ccccc1SC2 | -26.9% | – |
| CCOC(=O)c1ccc(NC(=O)c2nc[nH]c2C(=O)N[C@@H](CCCCNC(=O)OC(C)(C)C)C(=O)OC(C)(C)C)cc1 | – | 23.1 µM (active) |
| O=C(Nc1cccc(S(=O)(=O)Nc2ccc(Cl)cc2)c1)c1ccc2c(c1)OCCO2 | – | 10.3 µM (active) |
| Cc1cccc(N2O[C@H]3C=CC2CCCC3)n1 | 26.1% | – |
| CC(=O)OCC(=O)C1(O)CCC2C3CC(C)C4=CC(=O)CCC4(C)C3C(O)CC21C (centres undefined) | – | 0.082 µM (active) |
| NS(=O)(=O)c1ccc(CCNC(=O)NC2CCCCC2)cc1 | 2.98% | – |
| CC1CCN(S(=O)(=O)c2ccc3c(ccn3CCC(=O)NCc3ccc(N(C)C)cc3)c2)CC1 | -6.81% | – |
| S=C(NCC1CCCO1)N1CCN(c2ccc(Cl)c(Cl)c2)CC1 (centres undefined) | – | 14.6 µM (active) |
| Cc1ccc(-c2nnc3ccc(SCC(N)=O)nn23)cc1 | -2.48% | – |

| Structure (SMILES) | activity change, negative = inhibition | Potency |
| --- | --- | --- |
| CCOc1ccc(NC(=O)CCC(=O)N/N=C/c2ccc([N+](=O)[O-])s2)cc1 | -11.9% | – |
| CC[C@]1(C(=O)OC)[C@H]2C(=O)N(Cc3ccccc3)C(=O)[C@H]2[C@H]2CN=C(SCc3ccc(Cl)cc3)N21 | -8.32% | – |
| CCNS(=O)(=O)c1ccc(CCC(=O)N2CCN(c3ccc(OC)cc3)CC2)cc1 | 0.623% | – |
| COc1ccccc1CNC(=O)c1ccc(CS(=O)(=O)c2ccccc2)o1 | 0.412% | – |
| COc1ccc(CC(=O)Nc2ccc3c(c2)CCC3)cc1S(=O)(=O)N1CCOCC1 | -17% | – |
| COc1ccc(S(=O)(=O)N2CCN(C(=S)NCC3CCCO3)CC2)cc1OC (centres undefined) | -20.4% | – |
| Cc1ccc(N=C2NC(=O)/C(=C/C=C/c3ccco3)S2)cc1C | -21.9% | – |
| Cc1ccc(C)c(S(=O)(=O)N2CCN(C(=O)Nc3ccccc3)CC2)c1 | -16.1% | – |
| O=C(CN1C(=O)NC2(CCCCCC2)C1=O)Nc1ccc([N+](=O)[O-])cc1 | -1.58% | – |
| COc1ccc(-n2c(SC)nc3sc4c(c3c2=O)CCN(C(C)=O)C4)cc1 | 1.06% [at 9.27 µM] | – |
| Cc1ccc2ccc3c(c2n1)NS(=O)(=O)c1ccccc1-3 | – | 20.6 µM (active) |
| CCOc1ccc2nc(NC(=O)c3cc([N+](=O)[O-])ccc3N3CCOCC3)sc2c1 | -23.6% | – |
| Cc1cc(C(=O)OCC(=O)N2C(C)CCCC2C)c2ccccc2n1 (centres undefined) | – | 18.4 µM (active) |
| COCCNC(=O)Cn1cc(C(=O)c2cccs2)c2ccccc21 | 3.92% | – |
| COc1ccc(-n2c(C)cc(C(=O)CSc3nnc(-c4cccs4)o3)c2C)cc1 | – | 18.4 µM (active) |
| C/C(=N\NC(=O)Cc1ccc(F)cc1)c1ccc(F)cc1 | -2.05% | – |
| CC(=O)N1c2ccc(S(=O)(=O)N3CCCC(C(=O)Nc4cccc(Cl)c4)C3)cc2CC1C (centres undefined) | – | 6.51 µM (active) |
| COc1ccc(CNc2nc(-c3ccc(Cl)cc3)cc(C(F)(F)F)n2)cc1 | 0.506% [at 9.27 µM] | – |
| FC(F)(F)c1ccc(-c2cccc3c2C2CC3CCN2Cc2ccccc2)cc1 (centres undefined) | -5.75% | – |
| Oc1c(Cl)cc(Cl)c(Cl)c1Cc1c(O)c(Cl)cc(Cl)c1Cl | – | 14.6 µM (active) |
| CCNC(=O)N1c2ccccc2Sc2ccccc21 | 2.6% | – |

| Structure (SMILES) | activity change, negative = inhibition | Potency |
| --- | --- | --- |
| C=CCNC(=O)c1ccccc1NC(=O)c1ccc(Cl)c(S(=O)(=O)Nc2cccc(C)c2C)c1 | – | 9.2 µM (active) |
| O=S(=O)(Nc1ccc2nc(-c3cccc(Cl)c3)oc2c1)c1ccccc1 | -21.7% | – |
| Cc1ccc(C(=O)c2ccc(N3CCN(C)CC3)c([N+](=O)[O-])c2)cc1 | -7.25% | – |
| Cc1ccc(NC2=C(c3ccc(C(F)(F)F)cc3)C(=O)c3ccccc32)cc1F | -20.5% | – |
| Cc1cccc(-n2nc3c(c2NC(=O)c2ccc(Br)o2)CSC3)c1C | -10.6% | – |
| O=c1c2c(-c3ccccc3)ccnc2[nH]n1-c1ccccc1 | -2.93% | – |
| Oc1ccc(Cl)cc1C1C=C(c2ccc3c(c2)OCO3)NC(c2c(F)cccc2Cl)N1 (centres undefined) | 12.9% | – |
| CCC(=O)N1CCc2cc(Br)cc(S(=O)(=O)CCC(=O)N3CCN(c4ccc(F)cc4)CC3)c21 | 3.12% [at 9.27 µM] | – |
| Oc1ccc(Cl)cc1C1C=C(c2ccc3c(c2)OCO3)NC(c2ccc(F)c(Br)c2)N1 (centres undefined) | -10.6% | – |
| CCOc1cccc(NC(=O)CSc2ncc(-c3ccc(Cl)cc3)[nH]2)c1 | 10.8% | – |
| O=[N+]([O-])c1ccc(COc2ccccc2CN2CCOCC2)cc1 | -26.8% | – |
| Cc1ccc(Nc2c(-c3ccc(Cl)cc3)nc3sccn23)c(C)c1 | 11.2% | – |
| CCN1C[C@@H]2[C@@H]3C(=O)N(Cc4ccccc4)C(=O)[C@@H]3[C@](Cc3ccccc3)(C(=O)OC)N2C1=NC1CCCCC1 | -21.2% | – |
| COc1cc(C(=O)CCc2ccc3c(c2)OCO3)cc(OC)c1OC | 0.0369% | – |
| Cc1cc(Br)ccc1NC(=O)c1sc2ncn(CC(=O)N3CCN(c4ccccn4)CC3)c(=O)c2c1C | – | 18.4 µM (active) |
| CCCSc1ccc([C@H]2N[C@@](Cc3ccccc3)(C(=O)OC)[C@H]3C(=O)N(C)C(=O)[C@@H]23)cc1 | -4.83% | – |
| O=C1C=C(c2cccc(Cl)c2O)C[C@@H](c2ccc(F)cc2)C1 | 7.99% | – |
| Cc1ccc(-c2nc3ccccn3c2Nc2c(C)cccc2C)o1 | 3.18% [at 9.27 µM] | – |
| CCCNS(=O)(=O)c1ccc(CCC(=O)N2CCCC2)cc1 | -0.614% | – |
| O=C(O)c1ccc(Cn2c(SCc3ccc(F)cc3)nc3ccncc32)cc1 | 5.55% | – |
| CCOc1ccccc1NC(=O)Cn1nnc(C(=O)Nc2ccc(C)c(C)c2)c1N | 5.62% | – |
